Assay [1] can be described thus: compound effects on lung adenocarcinoma cell viability – A549, calcein-AM fluorescence, 48 h, basal, profiling panel (AID 1162). Further: test concentration not given here. The following applies: higher = more signal.
Assay [2] can be described thus: compound effects on differentiated 3T3-L1 adipocyte viability – cell-based, 3T3-L1 adipocytes, calcein-AM fluorescence, 48 h, basal, profiling panel (AID 1163). Further: test concentration not given here. The following applies: 3T3-L1 adipocytes viability, higher = more signal.
Assay [3] in a line: compound effects on hepatocellular carcinoma cell viability – HepG2, calcein-AM fluorescence, 48 h, basal, profiling panel (AID 1164). Further: test concentration not given here. Conditions: higher = more signal.
A short description of assay [4]: compound effects on multiple myeloma cell viability – MM1S, calcein-AM fluorescence, 48 h, basal, profiling panel (AID 1165).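 Further: viability of MM1S multiple myeloma cells under basal unstimulated conditions; test concentration not given here.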 The following applies: higher = more signal.
The nature of assay [5]: calcein-AM signal in unstimulated myeloma cells – cell-based, calcein-AM fluorescence, 48 h, PK04 Diversity Set, profiling panel (AID 1166).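 Further: cells grown under basal conditions without added stimulus; test concentration not given here.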 The following applies: RPMI8226 myeloma viability, higher = more signal.
Assay [6] is described as follows: JC-1 mitochondrial signal, unstimulated HepG2 cells – cell-based, JC-1 fluorescence, 24 h, 100 nL compound, profiling panel (AID 1167). Further: test concentration not given here. The following applies: HepG2 mitochondrial potential, higher = more signal.
Assay [7] is described as follows: JC-1 mitochondrial signal, unstimulated adipocytes – cell-based, JC-1 fluorescence, 3T3-L1 adipocytes, 24 h, 100 nL compound, profiling panel (AID 1168). Further: test concentration not given here. Conditions: JC-1 mitochondrial fluorescence, higher = more signal, called active from +8 up or from −8 down.
Assay [8] in a line: JC-1 mitochondrial signal, unstimulated myeloma cells – cell-based, JC-1 fluorescence, RPMI8226, 24 h, 100 nL compound, profiling panel (AID 1169). Further: test concentration not given here. The following applies: JC-1 mitochondrial potential fluorescence, higher = more signal.
A short description of assay [9]: JC-1 mitochondrial signal, unstimulated MM1S myeloma – cell-based, JC-1 fluorescence, 24 h, 100 nL compound, profiling panel (AID 1170). Further: test concentration not given here. Conditions: MM1S mitochondrial potential, higher = more signal.
A short description of assay [10]: resazurin metabolic signal in A549 cells – cell-based, resazurin fluorescence, 24 h, PK04 Diversity Set, profiling panel (AID 1171). Further: test concentration not given here. The following applies: A549 viability, higher = more signal, called active from +8 up or from −8 down. (The colour change of resazurin is a common sign of viable cells or microbes.)
The nature of assay [11]: resazurin metabolic signal in HepG2 cells – cell-based, resazurin fluorescence, 24 h, PK04 Diversity Set, profiling panel (AID 1172). Further: test concentration not given here. Conditions: HepG2 viability, higher = more signal.
The nature of assay [12]: budding yeast growth changes without added modifier – OD600, strain BY4716, 24 h, basal condition, primary screen (AID 1173). The following applies: S. cerevisiae BY4716 growth, OD600, 24 h; higher = more signal, called active from +8 up or from −8 down.
Assay [13] is described as follows: viability profiling in MM1S myeloma cells – cell-based, resazurin fluorescence, basal, 24 h, PK04 Diversity Set, profiling panel (AID 1174). Further: test concentration not given here. The following applies: higher = more signal, called active from +8 up or from −8 down.
The target of assay [14] is Dihydroorotate dehydrogenase (quinone), mitochondrial (Plasmodium falciparum (isolate 3D7)) (UniProt Q08210). As to the kind of experiment: inhibition of P. falciparum DHODH – biochemical, C-terminal His tag, absorbance 600 nm, primary screen (AID 1175).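 Further: recombinant parasite enzyme with a five histidine tag at its C terminus; test concentration not given here.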 Conditions: PfDHODH enzyme, DCIP absorbance 600 nm; higher = more signal, called active from +8 up or from −8 down.
Sequence of Dihydroorotate dehydrogenase (quinone), mitochondrial (Plasmodium falciparum (isolate 3D7)) (Q08210 whole entry, looked up): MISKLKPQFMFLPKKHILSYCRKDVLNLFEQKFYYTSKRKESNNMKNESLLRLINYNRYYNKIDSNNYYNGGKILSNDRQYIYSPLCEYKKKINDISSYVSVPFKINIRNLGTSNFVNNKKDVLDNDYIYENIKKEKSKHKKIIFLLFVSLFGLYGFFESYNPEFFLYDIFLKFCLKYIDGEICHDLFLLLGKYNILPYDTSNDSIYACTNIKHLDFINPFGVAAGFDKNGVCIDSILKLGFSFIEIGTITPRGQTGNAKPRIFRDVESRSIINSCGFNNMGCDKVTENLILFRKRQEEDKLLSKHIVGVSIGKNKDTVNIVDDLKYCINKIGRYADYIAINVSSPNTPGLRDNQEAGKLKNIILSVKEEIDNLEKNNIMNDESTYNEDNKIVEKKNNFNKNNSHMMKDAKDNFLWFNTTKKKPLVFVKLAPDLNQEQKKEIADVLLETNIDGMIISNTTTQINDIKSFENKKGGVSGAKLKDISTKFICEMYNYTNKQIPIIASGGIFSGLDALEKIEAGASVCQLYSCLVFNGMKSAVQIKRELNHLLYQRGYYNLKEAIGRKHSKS
A short description of assay [15]: inhibition of PAO1 biofilm formation – strain PAO1, LB-PBS medium, absorbance 600 nm, primary screen (AID 1176). Further: test concentration not given here. The following applies: P. aeruginosa PAO1 growth/biofilm, A600, 12 h; higher = more signal.
Assay [16] is described as follows: growth modulation of vineyard yeast isolate – strain RM11-1a, OD600, basal, 24 h, primary screen (AID 1177).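 Further: cultures grown under basal conditions with no added stressor; test concentration not given here.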 The following applies: S. cerevisiae RM11-1a growth, OD600, 24 h; higher = more signal, called active from +8 up or from −8 down.
The nature of assay [17]: growth of efflux-deficient E. coli DRC39 – strain DRC39, OD650, 24 h, E. coli filamentation inducers, primary screen (AID 1178).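 Further: growth measured as culture turbidity by optical density at 650 nm; test concentration not given here.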 Conditions: E. coli DRC39 acrAB, higher = more signal, called active from +8 up or from −8 down.
The nature of assay [18]: growth of efflux-deficient E. coli DRC39 – strain DRC39, OD650, 48 h, E. coli filamentation inducers, primary screen (AID 1179).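 Further: screen aims at cell division blockers that make cells filament.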 Conditions: E. coli DRC39 delta-acrAB growth, higher = more signal, called active from +8 up or from −8 down.
Assay [19] in a line: viability profiling in RPMI8226 myeloma cells – cell-based, resazurin fluorescence, basal, 24 h, PK04 Diversity Set, profiling panel (AID 1180).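 Further: RPMI8826 multiple myeloma cell line at 5000 cells per well; test concentration not given here.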 The following applies: higher = more signal.
For assay [20], the target named is E3 ubiquitin-protein ligase XIAP (Homo sapiens) (UniProt P98170). As to the kind of experiment: small molecules binding XIAP protein – biophysical, small-molecule microarray, fluorescence 635 nm, primary screen (AID 1181).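 Further: score merges 667 nm emission and signal to noise over triplicate slides.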 The following applies: higher = more signal.
Sequence of E3 ubiquitin-protein ligase XIAP (Homo sapiens) (P98170 whole entry, looked up): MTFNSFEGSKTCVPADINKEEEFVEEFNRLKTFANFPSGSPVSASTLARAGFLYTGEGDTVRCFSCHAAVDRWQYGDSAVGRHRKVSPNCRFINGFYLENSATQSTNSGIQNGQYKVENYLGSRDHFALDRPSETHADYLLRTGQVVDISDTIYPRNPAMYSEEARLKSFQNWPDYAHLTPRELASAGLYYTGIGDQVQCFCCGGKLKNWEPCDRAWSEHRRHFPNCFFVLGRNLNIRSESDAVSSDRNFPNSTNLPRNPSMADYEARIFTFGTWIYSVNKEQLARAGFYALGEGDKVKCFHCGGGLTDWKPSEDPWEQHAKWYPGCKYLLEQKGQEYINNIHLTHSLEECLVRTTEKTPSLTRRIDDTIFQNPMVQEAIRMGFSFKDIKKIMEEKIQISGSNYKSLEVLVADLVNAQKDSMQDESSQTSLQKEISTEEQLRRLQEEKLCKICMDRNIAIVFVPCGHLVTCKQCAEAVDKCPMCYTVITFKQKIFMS

Activity calls are given as the source filed them. Unless noted, how the calls were made is not given here.

We go through nine compounds from PubChem BioAssay.

With `COCCCNC(=O)[C@@]1(CCC(=O)OC(C)(C)C)N=C(c2ccc(OCCCO)cc2)O[C@H]1c1ccccc1CN=[N+]=[N-]`, the z-score in assay [1] was 0.463; in assay [2] it was 0.892; in [3], -0.244; in [4] it was 0.153; in assay [5], -0.853; in [6], 0.88. In addition, the z-score in assay [7] was -0.736 (inactive); in [8] it was 0.665; in [9] it was 0.5; in assay [10], 0.155 (inactive); in [11], 0.495; in assay [12] it was -0.78 (inactive). For the same compound, the z-score in [13] is -0.0488 (inactive); in [15] it was -0.167 (inactive); in [16] it was 0.424 (inactive); in assay [17], 0.481 (inactive); in [18] it was -0.28 (inactive); in assay [19], 0.423. For the same compound, the composite z-score in [14] is -0.256 (inactive); in assay [20] it was -0.212.
`C=CC[C@@]1(C(=O)N2CCOCC2)N=C(c2ccc(OCCCO)cc2)O[C@@H]1c1ccccc1N=[N+]=[N-]`: the z-score was -0.168 in [1]; 1.02 in assay [2]; 0.249 in [3]; -0.791 in assay [4]; -1.96 in assay [5]; 1.38 in assay [6]. In addition, the z-score in assay [7] was 1.57 (inactive); in [8] it was -0.97; in assay [9] it was -1.71; in [10] it was -0.915 (inactive); in assay [11], -0.268; in assay [12], -1.24 (inactive). In addition, the z-score in assay [13] was -1.64 (inactive); in [15] it was -0.236 (inactive); in assay [16], 0.367 (inactive); in assay [17], 0.992 (inactive); in assay [18], 0.123 (inactive); in assay [19], -1.33. The composite z-score in [14] is 0.443 (inactive); in [20], 0.117.
Turning to `CC(C)N1C(=O)c2ccccc2[C@@H](C(=O)NCCCN(C)C)[C@@H]1c1ccc(CO)cc1`, the z-score is 0.177 in assay [1]; 1.46 in assay [2]; 0.0397 in assay [3]; 0.551 in assay [4]; -0.981 in assay [5]; 1.09 in assay [6]. The z-score in assay [7] is -0.205 (inactive); in [8], 0.75; in assay [9], 0.499; in [10] it was -0.565 (inactive); in [11], -0.456; in assay [12], -0.725 (inactive). For the same compound, the z-score in [13] was -0.0365 (inactive); in assay [15], -0.273 (inactive); in [16], 0.625 (inactive); in assay [17], -0.315 (inactive); in [18] it was -0.621 (inactive); in [19] it was 0.764. For the same compound, the composite z-score in assay [14] is 0.465 (inactive); in assay [20], 0.013.
As to `O=C(O)[C@@]1(Cc2ccccc2)N=C(c2ccc(OCCCO)cc2)O[C@H]1c1ccccc1`, the z-score was 0.83 in [1]; -0.664 in assay [2]; -0.235 in [3]; 0.275 in assay [4]; 0.237 in assay [5]; 0.628 in assay [6]. In addition, the z-score in assay [7] was 1.29 (inactive); in [8] it was -0.182; in [9], -0.558; in assay [10] it was 0.575 (inactive); in [11] it was 0.712; in [12], -1.12 (inactive). The z-score was 0.551 (inactive) in [13]; -0.692 (inactive) in assay [15]; 0.291 (inactive) in assay [16]; 0.24 (inactive) in assay [17]; 1.34 (inactive) in [18]; 0.655 in assay [19]. Further, the composite z-score in [14] is 1.22 (inactive); in assay [20], -0.0095.
On to `CCCCC=C[C@@H](NC(=O)c1cccs1)c1ccccc1`, for which the z-score is -2.03 in assay [1]; -0.906 in assay [2]; -1.92 in assay [3]; -1.66 in assay [4]; -4.69 in assay [5]; -0.503 in assay [6]. In addition, the z-score in assay [7] is 0.482 (inactive); in assay [8] it was -0.817; in assay [9], -1.73; in assay [10], -1.49 (inactive); in assay [11], 0.327; in [12], 0.822 (inactive). Also, the z-score in assay [13] was -0.321 (inactive); in [15] it was 0.191 (inactive); in assay [16], 1 (inactive); in assay [17] it was 0.659 (inactive); in [18], 0.955 (inactive); in assay [19], -1.95. The composite z-score in [14] was 0.0375 (inactive); in assay [20], -0.0426.
As for `O=C(CS)NCCCCCCNC(=O)[C@H]1C[C@H]2C(=O)N3CCC[C@H]3C(=O)N2[C@H]1c1cccc(OCCO)c1`, the z-score was -0.464 in assay [1]; -0.966 in assay [2]; -0.0465 in [3]; -0.939 in assay [4]; 0.529 in assay [5]; -0.971 in [6]. Also, the z-score in assay [7] was -0.955 (inactive); in assay [8] it was -0.127; in [9], -0.285; in [10], 0.388 (inactive); in assay [11], -0.162; in [12] it was 0.232 (inactive). Also, the z-score was -0.837 (inactive) in assay [13]; 0.0499 (inactive) in [15]; -0.656 (inactive) in assay [16]; -0.34 (inactive) in assay [17]; -0.596 (inactive) in assay [18]; -0.953 in assay [19]. Also, the composite z-score in assay [14] is -0.15 (inactive); in assay [20] it was 0.104.
For the compound `CCN(CC)c1ccc(N2CC=CC34O[C@@H]5/C=C\CCCOC(=O)C5[C@H]3C(=O)N(C(CO)C(C)C)[C@@H]4C2=O)cc1` (stereo not given in full), the z-score in assay [1] is -0.0889; in assay [2], 0.102; in assay [3], 0.825; in assay [4], 0.905; in assay [5], -0.62; in [6], -0.243. Besides, the z-score in assay [7] was -0.0916 (inactive); in assay [8], 0.139; in assay [9], -0.26; in [10] it was -0.506 (inactive); in assay [11] it was -0.211; in assay [12] it was 0.282 (inactive). Moreover, the z-score in assay [13] is -0.2 (inactive); in [15], -0.36 (inactive); in [16], 0.831 (inactive); in [17] it was -0.0034 (inactive); in [18] it was 0.0801 (inactive); in assay [19], -0.0389. Moreover, the results for the composite z-score in assay [14] and in assay [20] were -0.952 (inactive) and 0.336, respectively.
For `COC(=O)C[C@H]1O[C@]2(C(=O)N(Cc3ccccc3)c3ccc(NC(C)=O)cc32)[C@@H](C)[C@@H]1[Si](C)(C)c1ccc(OC)cc1`, the z-score in assay [1] was -0.472; in assay [2], 1.73; in assay [3] it was 0.425; in [4], 0.0926; in assay [5], -2.57; in [6], 0.0504. In addition, the z-score in [7] is 1.73 (inactive); in assay [8], -0.0063; in assay [9] it was 0.402; in assay [10], -1.62 (inactive); in assay [11] it was -1.11; in [12], 0.457 (inactive). For the same compound, the z-score in assay [13] is -1.33 (inactive); in assay [15] it was -0.602 (inactive); in [16] it was 0.952 (inactive); in assay [17], -0.871 (inactive); in assay [18], -0.69 (inactive); in assay [19], -0.681. Moreover, the composite z-score was 1.45 (inactive) in assay [14] and -0.227 in assay [20].
For `O=C(O)[C@H]1C[C@H]2C(=O)NCC(=O)N2[C@H]1c1ccc(O)cc1`, the z-score was 1.14 in assay [1]; 0.108 in assay [2]; 0.752 in [3]; -2.55 in [4]; -0.593 in [5]; 2.37 in assay [6]. In addition, the z-score in assay [7] is -0.262 (inactive); in [8], -0.629; in [9], -1.43; in [10], 0.672 (inactive); in [11] it was 1.46; in [12] it was -1.25 (inactive). Moreover, the z-score in assay [13] was 0.866 (inactive); in assay [15], 0.0904 (inactive); in [16], -0.804 (inactive); in assay [17] it was 1.49 (inactive); in assay [18], 1.51 (inactive); in assay [19] it was 0.839. Also, the values for the composite z-score in [14] and in assay [20] were -0.592 (inactive) and -0.211, respectively.
